Source: PubChem BioAssay (EPA / NIEHS)
The source made the active and inactive calls. The calls were made as follows: active = hit-call score of the fitted dose curve at least 0.9, where 1 is the maximum; inactive = score below 0.9.

Tests used:
[1] = BSK_CASM3C_SRB: Viability Assessment in the BioMAP Diversity Plus: CASM3C Assay (AID 2283050); conditions: primary human coronary artery smooth muscle cells;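 also: total protein by SRB staining as cytotoxicity measure in parallel cultures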
[2] = read-out: Thrombomodulin, THBD (gene 7056); test: BSK_CASM3C_Thrombomodulin: BioMAP Diversity Plus: CASM3C Assay for Thrombomodulin Biomarker Activity (AID 2283051); conditions: primary human coronary artery smooth muscle cells; actives raise or lower the signal;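 also: thrombomodulin protein level measured by ELISA 24 h after dosing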
[3] = read-out: Tissue Factor, F3 (gene 2152); test: BSK_CASM3C_TissueFactor: BioMAP Diversity Plus: CASM3C Assay for Tissue Factor Biomarker Activity (AID 2283052); conditions: primary human coronary artery smooth muscle cells; actives raise or lower the signal;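 also: cell surface tissue factor protein level read by ELISA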
[4] = read-out: Interferon-gamma inducible Protein 10 (IP10), CXCL10 (gene 3627); test: BSK_hDFCGF_IP10: BioMAP Diversity Plus: hDFCGF Assay for Interferon-gamma inducible Protein 10 (IP10) Biomarker Activity (AID 2283053); conditions: primary human foreskin fibroblasts; actives raise or lower the signal
How it was run: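 Cells: human dermal foreskin fibroblasts. Exposure: 24 h post-dosing. Detection: IP-10 ELISA, with values expressed against DMSO controls and fitted in both directions.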

[5] = read-out: Urokinase-type plasminogen activator receptor (uPAR), PLAUR (gene 5329); test: BSK_CASM3C_uPAR: BioMAP Diversity Plus: CASM3C Assay for Urokinase-type plasminogen activator receptor (uPAR) Biomarker Activity (AID 2283054); conditions: primary human coronary artery smooth muscle cells; actives raise or lower the signal;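 also: cell-surface uPAR protein level quantified by ELISA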
[6] = read-out: Vascular cell adhesion molecule 1 (VCAM1), VCAM1 (gene 7412); test: BSK_CASM3C_VCAM1: BioMAP Diversity Plus: CASM3C Assay for Vascular cell adhesion molecule 1 (VCAM1) Biomarker Activity (AID 2283055); conditions: primary human coronary artery smooth muscle cells; actives raise or lower the signal;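 also: VCAM-1 protein level quantified by ELISA on the cells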
[7] = read-out: Collagen III, COL3A1 (gene 1281); test: BSK_hDFCGF_CollagenIII: BioMAP Diversity Plus: hDFCGF Assay for Collagen III Biomarker Activity (AID 2283056); conditions: primary human foreskin fibroblasts; actives raise or lower the signal
How it was run: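 Response relative to DMSO, fitted in both directions, reflects ELISA-measured collagen III in human primary skin fibroblasts 24 h after compound addition.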

[8] = read-out: Epidermal growth factor receptor (EGFR), EGFR (gene 1956); test: BSK_hDFCGF_EGFR: BioMAP Diversity Plus: hDFCGF Assay for Epidermal growth factor receptor (EGFR) Biomarker Activity (AID 2283057); conditions: primary human foreskin fibroblasts; actives raise or lower the signal
How it was run: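 Dosing human primary skin fibroblasts, then measuring surface EGFR by ELISA at 24 h, gives the endpoint; gains and losses relative to DMSO were fitted in both directions.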

[9] = read-out: Interleukin-8 (IL8), CXCL8 (gene 3576); test: BSK_hDFCGF_IL8: BioMAP Diversity Plus: hDFCGF Assay for Interleukin-8 (IL8) Biomarker Activity (AID 2283058); conditions: primary human foreskin fibroblasts; actives raise or lower the signal
How it was run: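 Fibroblast monolayers (human foreskin, hDFCGF) received test chemical for 24 h before ELISA detection of IL-8; either increases or decreases relative to DMSO count as activity.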

[10] = BSK_hDFCGF_Proliferation: Cell Proliferation Assessment in the BioMAP Diversity Plus: hDFCGF Assay (AID 2283059); conditions: primary human foreskin fibroblasts;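 also: curves fitted for both rise and fall of signal versus DMSO baseline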
How it was run: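 Primary human foreskin fibroblasts, sub-confluent; […]; 10% TCA fix, 0.1% SRB stain, A560 total protein. Gain/loss fitted bidirectionally vs DMSO control.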

[11] = BSK_hDFCGF_SRB: Viability Assessment in the BioMAP Diversity Plus: hDFCGF Assay (AID 2283061); conditions: primary human foreskin fibroblasts;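 also: cells exposed to compound for 24 h before the read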
How it was run: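 SRB-based viability read on primary human skin fibroblasts at 24 h: TCA fixation, 0.1% dye, 560 nm. Gain or loss of signal is fitted against the DMSO negative control.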

[12] = read-out: TIMP metallopeptidase inhibitor 1 (TIMP1), TIMP1 (gene 7076); test: BSK_hDFCGF_TIMP1: BioMAP Diversity Plus: hDFCGF Assay for TIMP metallopeptidase inhibitor 1 (TIMP1) Biomarker Activity (AID 2283062); conditions: primary human foreskin fibroblasts; actives raise or lower the signal
How it was run: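 Bidirectional curve fitting against DMSO baseline yielded this endpoint, based on ELISA detection of TIMP-1 in primary human foreskin fibroblasts exposed to compound for 24 h.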

[13] = read-out: Vascular cell adhesion molecule 1 (VCAM1), VCAM1 (gene 7412); test: BSK_hDFCGF_VCAM1: BioMAP Diversity Plus: hDFCGF Assay for Vascular cell adhesion molecule 1 (VCAM1) Biomarker Activity (AID 2283065); conditions: primary human foreskin fibroblasts; actives raise or lower the signal;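 as to AC50: VCAM-1 protein level quantified by ELISA after 24 h chemical exposure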
How it was run: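 Measured after 24 h chemical treatment of primary human skin fibroblasts, VCAM-1 was detected by ELISA and concentration-response analysed in both directions versus DMSO vehicle.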

[14] = read-out: Plasminogen activator inhibitor-1 (PAI1), SERPINE1 (gene 5054); test: BSK_hDFCGF_PAI1: BioMAP Diversity Plus: hDFCGF Assay for Plasminogen activator inhibitor-1 (PAI1) Biomarker Activity (AID 2283066); conditions: primary human foreskin fibroblasts; actives raise or lower the signal
How it was run: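 Fibroblasts from human foreskin were treated with test chemical. After 24 h, PAI-1 was measured by ELISA. Activity was fitted in both directions relative to DMSO.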

[15] = read-out: Intercellular Adhesion Molecule 1 (ICAM1), ICAM1 (gene 3383); test: BSK_KF3CT_ICAM1: BioMAP Diversity Plus: KF3CT Assay for Intercellular Adhesion Molecule 1 (ICAM1) Biomarker Activity (AID 2283067); conditions: primary human keratinocytes with fibroblasts; actives raise or lower the signal
How it was run: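 Bidirectional curve fitting against a DMSO baseline was applied to ICAM-1 ELISA signal from primary human skin co-cultures harvested 24 h after treatment, with SRB staining of parallel wells for overt cytotoxicity.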

[16] = read-out: Interferon-gamma inducible Protein 10 (IP10), CXCL10 (gene 3627); test: BSK_KF3CT_IP10: BioMAP Diversity Plus: KF3CT Assay for Interferon-gamma inducible Protein 10 (IP10) Biomarker Activity (AID 2283068); conditions: primary human keratinocytes with fibroblasts; actives raise or lower the signal
How it was run: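 In a primary skin co-culture of keratinocytes and fibroblasts, IP-10 is quantified by ELISA at 24 h after dosing. SRB staining of parallel wells monitors overt toxicity. Curves are fitted both directions against DMSO.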

[17] = BSK_KF3CT_SRB: Viability Assessment in the BioMAP Diversity Plus: KF3CT Assay (AID 2283069); conditions: primary human keratinocytes with fibroblasts;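 also: total protein by sulforhodamine B staining as a cytotoxicity measure; fitted for both signal gain and loss against DMSO baseline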
How it was run: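 SRB read-out at 560 nm (0.1% stain, TCA-fixed cells) gauges overt cytotoxicity in a human skin keratinocyte–fibroblast co-culture 24 h post-dosing. Signal change was fitted bidirectionally relative to DMSO control.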

[18] = read-out: Monokine induced gamma interferon (MIG), CXCL9 (gene 4283); test: BSK_hDFCGF_MIG: BioMAP Diversity Plus: hDFCGF Assay for Monokine induced gamma interferon (MIG) Biomarker Activity (AID 2283063); conditions: primary human foreskin fibroblasts; actives raise or lower the signal
How it was run: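 Endpoint derived by bidirectional fitting relative to DMSO; MIG quantified via ELISA in primary human foreskin fibroblasts harvested 24 h after dosing.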

[19] = read-out: Matrix Metallopeptidase 1 (MMP1), MMP1 (gene 4312); test: BSK_hDFCGF_MMP1: BioMAP Diversity Plus: hDFCGF Assay for Matrix Metallopeptidase 1 (MMP1) Biomarker Activity (AID 2283064); conditions: primary human foreskin fibroblasts; actives raise or lower the signal
How it was run: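 ELISA read-out of MMP1 from human foreskin fibroblasts (primary skin cells), 24 h post-dose. Gain or loss of signal was fitted bidirectionally versus DMSO negative control; cytotoxicity was checked by SRB in parallel cultures.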

Oc1ccc(C(c2ccc(O)cc2)(C(F)(F)F)C(F)(F)F)cc1
AC50 [1]: 27.9 µM (active)
AC50 [2]: 29.2 µM (active)
outcome [3]: inactive
AC50 [4]: 16.6 µM (active)
outcome [5]: inactive
AC50 [6]: 31 µM (active)
AC50 [7]: 13.1 µM (active)
outcome [8]: inactive
AC50 [9]: 30.6 µM (active)
AC50 [10]: 12.4 µM (active)
AC50 [11]: 13.7 µM (active)
AC50 [12]: 15.8 µM (active)
AC50 [13]: 7.41 µM (active)
AC50 [14]: 12.8 µM (active)
AC50 [15]: 37.7 µM (active)
AC50 [16]: 17.3 µM (active)
AC50 [17]: 24.1 µM (active)

CCC(=O)O[C@H]1CC[C@H]2[C@@H]3CCC4=CC(=O)CC[C@]4(C)[C@H]3CC[C@]12C
outcome [1]: inactive
outcome [2]: inactive
outcome [3]: inactive
outcome [5]: inactive
outcome [6]: inactive
outcome [8]: inactive
AC50 [9]: 38.2 µM (active)
AC50 [10]: 30.6 µM (active)
AC50 [11]: 36.1 µM (active)
AC50 [12]: 33.8 µM (active)
AC50 [18]: 36.9 µM (active)
AC50 [19]: 35.9 µM (active)
AC50 [13]: 31.4 µM (active)
AC50 [14]: 39.1 µM (active)
AC50 [15]: 37.5 µM (active)
AC50 [16]: 32.1 µM (active)
AC50 [17]: 36.3 µM (active)

ClC1=C(Cl)[C@]2(Cl)[C@@H]3[C@H]4C[C@H]([C@@H]5O[C@H]45)[C@@H]3[C@@]1(Cl)C2(Cl)Cl
outcome [1]: inactive
outcome [2]: inactive
AC50 [3]: 7.07 µM (active)
outcome [4]: inactive
outcome [5]: inactive
outcome [6]: inactive
outcome [7]: inactive
outcome [8]: inactive
outcome [9]: inactive
AC50 [10]: 6.6 µM (active)
outcome [11]: inactive
outcome [12]: inactive
outcome [18]: inactive
outcome [19]: inactive
outcome [13]: inactive
outcome [15]: inactive
outcome [16]: inactive
outcome [17]: inactive

Clc1ccc(C(Cl)(Cl)Cl)cc1
outcome [1]: inactive
outcome [2]: inactive
outcome [3]: inactive
outcome [4]: inactive
outcome [5]: inactive
outcome [6]: inactive
outcome [7]: inactive
outcome [8]: inactive
outcome [9]: inactive
outcome [10]: inactive
outcome [11]: inactive
outcome [12]: inactive
outcome [18]: inactive
outcome [19]: inactive
outcome [13]: inactive
outcome [14]: inactive
outcome [15]: inactive
outcome [16]: inactive
outcome [17]: inactive

CCC(C)(c1ccc(O)cc1)c1ccc(O)cc1
outcome [1]: inactive
AC50 [2]: 26.5 µM (active)
outcome [3]: inactive
AC50 [4]: 30.1 µM (active)
outcome [5]: inactive
outcome [6]: inactive
AC50 [7]: 20 µM (active)
outcome [8]: inactive
outcome [9]: inactive
AC50 [10]: 30.4 µM (active)
AC50 [11]: 27.7 µM (active)
outcome [12]: inactive
outcome [18]: inactive
outcome [19]: inactive
AC50 [13]: 20 µM (active)
outcome [14]: inactive
outcome [15]: inactive
outcome [16]: inactive
outcome [17]: inactive

CN(C)CCO
outcome [1]: inactive
outcome [2]: inactive
outcome [3]: inactive
outcome [4]: inactive
outcome [5]: inactive
outcome [6]: inactive
outcome [7]: inactive
outcome [8]: inactive
outcome [9]: inactive
outcome [10]: inactive
outcome [11]: inactive
outcome [12]: inactive
outcome [18]: inactive
outcome [19]: inactive
outcome [13]: inactive
outcome [14]: inactive
outcome [15]: inactive
outcome [16]: inactive
outcome [17]: inactive

O=C(NC(=O)c1cc(F)c(F)cc1Cl)Nc1cc(F)ccc1N1CCC(C(=O)O)CC1
outcome [1]: inactive
outcome [2]: inactive
outcome [3]: inactive
outcome [4]: inactive
outcome [5]: inactive
outcome [6]: inactive
outcome [7]: inactive
outcome [8]: inactive
outcome [9]: inactive
outcome [10]: inactive
outcome [11]: inactive
outcome [12]: inactive
outcome [18]: inactive
outcome [19]: inactive
outcome [13]: inactive
outcome [14]: inactive
outcome [15]: inactive
outcome [16]: inactive
outcome [17]: inactive

CC(C)C(=O)OCC(C)(C)C(OC(=O)C(C)C)C(C)C (centres undefined)
outcome [1]: inactive
outcome [2]: inactive
outcome [3]: inactive
outcome [4]: inactive
outcome [5]: inactive
outcome [6]: inactive
outcome [7]: inactive
outcome [8]: inactive
outcome [9]: inactive
AC50 [10]: 34.4 µM (active)
outcome [11]: inactive
outcome [12]: inactive
outcome [18]: inactive
outcome [19]: inactive
outcome [13]: inactive
outcome [14]: inactive
outcome [15]: inactive
outcome [16]: inactive
outcome [17]: inactive

ClC1=C(Cl)[C@]2(Cl)[C@@H]3[C@@H](Cl)[C@H]4O[C@H]4[C@@H]3C1(Cl)C2(Cl)Cl
outcome [1]: inactive
outcome [2]: inactive
outcome [3]: inactive
outcome [4]: inactive
outcome [5]: inactive
outcome [6]: inactive
outcome [7]: inactive
outcome [8]: inactive
outcome [9]: inactive
AC50 [10]: 5.9 µM (active)
AC50 [11]: 5.55 µM (active)
outcome [12]: inactive
outcome [18]: inactive
outcome [19]: inactive
outcome [13]: inactive
outcome [14]: inactive
outcome [15]: inactive
outcome [16]: inactive
outcome [17]: inactive

O=S(=O)(O)C(F)(F)C(F)(F)C(F)(F)C(F)(F)C(F)(F)C(F)(F)F
outcome [1]: inactive
outcome [2]: inactive
outcome [3]: inactive
outcome [4]: inactive
outcome [5]: inactive
outcome [6]: inactive
outcome [7]: inactive
outcome [8]: inactive
outcome [9]: inactive
outcome [10]: inactive
outcome [11]: inactive
outcome [12]: inactive
outcome [18]: inactive
outcome [19]: inactive
outcome [13]: inactive
outcome [14]: inactive
outcome [15]: inactive
outcome [16]: inactive
outcome [17]: inactive

Cc1cccc([N+](=O)[O-])c1
outcome [1]: inactive
outcome [2]: inactive
outcome [3]: inactive
outcome [4]: inactive
outcome [5]: inactive
outcome [6]: inactive
outcome [7]: inactive
outcome [8]: inactive
outcome [9]: inactive
outcome [10]: inactive
outcome [11]: inactive
outcome [12]: inactive
outcome [18]: inactive
outcome [19]: inactive
outcome [13]: inactive
outcome [14]: inactive
outcome [15]: inactive
outcome [16]: inactive
outcome [17]: inactive
